Reference: PubChem BioAssay

system: not listed separately; assay: compounds binding Alexa647 anti-His antibody – biochemical, small-molecule microarray, 635 nm fluorescence, artefact control for SMM control protein annotation, primary screen (AID 1128); settings: higher = more signal;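 note: score merges feature fluorescence with signal-to-noise for each printed compound spot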

Structure (SMILES)	composite z-score
COc1cc(NN2C(C(O)c3ccco3)C=CC3C(=O)N(c4ccccc4)C(=O)C32)cc(OC)c1OC (configuration not stated)	0.284
COC(=O)[C@@]1(Cc2ccc(OC)cc2)[C@H]2c3cc(C(=O)N(C)C)n(CCc4ccccn4)c3C[C@H]2CN1C(=O)c1ccccc1	0.429
O=C(NC1CC1)[C@@H]1c2ccccc2C(=O)N(Cc2ccccc2Cl)[C@H]1c1ccc(CO)cc1	3.06
COC(=O)[C@@]1(Cc2ccc(F)cc2)[C@H]2c3cc(C(=O)N(C)C)n(Cc4ccccc4)c3C[C@H]2CN1C(=O)c1ccccc1	1.38
O=C1C2C=CC(C(O)CCc3ccccc3)N(Nc3ccccc3F)C2C(=O)N1c1ccccc1 (configuration not stated)	1.49
C=C[C@H](CO[Si](CC)(CC)CC)N(Cc1ccc(OC(C)=O)c(OC)c1)S(=O)(=O)c1ccc(Br)cc1	2.48
O=C1O[C@@H](c2ccccc2)[C@@H](c2ccccc2)N2[C@@H](c3ccccc3OCCO)[C@]3(C(=O)Nc4ccc(C#CC5=CCCCC5)cc43)[C@@H](C(=O)N3CCCCCCC3)[C@H]12	1.53
CCOC(=O)[C@H]1C/C=C/C[C@H](C(=O)OCC)C(=O)O[C@H]2[C@@H](OC)O[C@H](CO)[C@@H](OC(=O)c3c(OC)cccc3OC)[C@@H]2OC1=O	0.0181
CCC(CC)C(O)C1C=CC2C(=O)NC(=O)C2N1Nc1ccc(Cl)cc1Cl (configuration not stated)	1.66
CCOC(=O)C[C@H]1[C@H](OC(=O)c2ccc(C(=O)c3ccccc3)cc2)[C@@H](NC(=O)c2ccc3ccccc3c2)c2cc(OCCCO)ccc2N1C(=O)Cc1ccc(OC)cc1	0.0204
COC(=O)[C@@]1(CCC(=O)OC(C)(C)C)N=C(c2ccc(OCCCO)cc2)O[C@H]1c1ccccc1N=[N+]=[N-]	0.421
COC(=O)[C@@]1(Cc2ccc(OC)cc2)[C@H]2c3cc(C(=O)N(C)C)n(Cc4ccccn4)c3C[C@H]2CN1C(=O)c1ccccc1	1.57
CCCC[C@@H]1C[C@H]1[C@@H](NC(=O)c1ccccc1)c1ccc(C(=O)OC)cc1	-0.248
CCCCCCc1nc(-c2ccc(OC)nc2)cc2c1[Si](C(C)C)(C(C)C)O[C@H]2c1ccccc1	-0.133
COC(=O)C(CC#Cc1ccc2c(c1)[C@]1(C(=O)N2)[C@H](C(=O)Nc2nc3ccccc3s2)[C@H]2C(=O)O[C@H](c3ccccc3)[C@H](c3ccccc3)N2[C@@H]1c1ccccc1OCCO)C(=O)OC	1.41
CN(C)C(=O)[C@@]1(CCS(=O)(=O)c2ccccc2)COC(c2ccc(OCCCO)cc2)=N1	1.45
COc1ccc(C#Cc2ccc3c(c2)[C@]2(C(=O)N3)[C@H](C(=O)Nc3nc4ccccc4s3)[C@H]3C(=O)O[C@H](c4ccccc4)[C@H](c4ccccc4)N3[C@@H]2c2ccc(O)cc2)cc1	0.973
C=C(CC1([C@@H](NP(=O)(c2ccccc2)c2ccccc2)[C@H]2C[C@@H]2CCCC)CC1)c1ccccc1	0.767
C=CCN1C(=O)[C@@]2(CC=C)N=C(c3ccc(OCCCO)cc3)O[C@H]2c2ccccc21	2.12
CCCC[C@@H]1C[C@H]1[C@@H](NC(=O)c1ccco1)c1ccc(-c2ccccc2)cc1	0.633
C=C(C)[C@@H]1CC=C(C(O)C2C=CC3C(=O)N(C)C(=O)C3N2Nc2ccccc2)CC1 (some centres not stated)	-0.243
O=C1C2C=CC(C(O)Cc3ccccc3)N(n3cnnc3)C2C(=O)N1Cc1ccccc1 (configuration not stated)	1.38
C=C(COC)/C(=C/C[C@@H](OC(C)=O)c1ccc(OCCO)cc1)c1cnc2ccccc2c1	0.616
COCCOC(=O)N1C(=O)[C@@]2(c3cc(C#CCNC(N)=O)ccc31)[C@H](C(=O)N1CCN(c3ncccn3)CC1)[C@H]1C(=O)O[C@H](c3ccccc3)[C@H](c3ccccc3)N1[C@@H]2c1ccc(OCCO)cc1	0.549
C=CCOC(=O)[C@@H]1[C@H]2C(=O)O[C@H](c3ccccc3)[C@H](c3ccccc3)N2[C@H](c2ccc(OCCOC(=O)[C@@H]3C[C@@H]4C(=O)NCC(=O)N4[C@@H]3c3ccc(O)cc3)cc2)[C@@]12C(=O)Nc1ccc(I)cc12	1.88
CC#CC(=O)Oc1ccccc1C=CC(=O)OCC	0.259
CCCC[C@@H]1C[C@H]1[C@@H](NC(=O)c1ccco1)c1ccccc1C(F)(F)F	-0.422

system: Human papillomavirus type 1a E7 protein (residues 1-88); assay: HPV1a E7 small-molecule binders, primary screen, biochemical, small-molecule microarray, residues 1-88, 635 nm (AID 1129); settings: small-molecule microarray binding, fluorescence 635 nm; higher = more signal

Structure (SMILES)	composite z-score
COCCOC(=O)N1C(=O)[C@@]2(c3ccccc31)[C@H](c1ccc(O)cc1)N1[C@H](c3ccccc3)[C@H](c3ccccc3)OC(=O)[C@H]1[C@@H]2C(=O)Nc1nc2ccccc2s1	1.17
C=CCOC(=O)[C@H]1[C@@H]2C(=O)O[C@@H](c3ccccc3)[C@@H](c3ccccc3)N2[C@@H](c2ccc(OCCOC(=O)[C@H]3C[C@H]4C(=O)N[C@@H](CCCCN(C)C)C(=O)N4[C@H]3c3ccc(O)cc3)cc2)[C@]12C(=O)Nc1ccc(I)cc12	1.23
NC(=O)[C@@H]1[C@H]2C(=O)O[C@H](c3ccccc3)[C@H](c3ccccc3)N2[C@H](c2ccc(O)cc2)[C@@]12C(=O)Nc1ccccc12	-0.507
CC(C)C[C@@H]1NC(=O)[C@H](C(C)C)NC(=O)[C@@]23C(=O)N[C@@H](Cc4ccccc4)C2[C@H](C)[C@@]2(C)O[C@H]2C3/C=C/CC/C=C/CNC1=O (some centres not stated)	0.466
COC(=O)C(CC#Cc1ccc2c(c1)[C@]1(C(=O)N2)[C@H](c2ccc(OCCO)cc2)N2[C@H](c3ccccc3)[C@H](c3ccccc3)OC(=O)[C@H]2[C@@H]1C(=O)Nc1nc2ccccc2s1)C(=O)OC	1.23
O=C1NC(=O)C2C1C=CC(C(O)c1cc(C(F)(F)F)cc(C(F)(F)F)c1)N2Nc1ccccn1 (configuration not stated)	0.289
Cc1ccc(S[C@]2(C(=O)NCCCN(C)C)CC(=O)N(Cc3cc(C(F)(F)F)cc(C(F)(F)F)c3)[C@@H]2c2ccc(CO)cc2I)cc1	-0.77
C=C(C(=O)CC[C@@H](OC(=O)c1cccnc1)c1ccccc1OCCO)C(C)C	0.131
COc1cc(NN2C(C(O)c3ccco3)C=CC3C(=O)N(c4ccccc4)C(=O)C32)cc(OC)c1OC (configuration not stated)	1.06
COC(=O)[C@@]1(Cc2ccc(OC)cc2)[C@H]2c3cc(C(=O)N(C)C)n(CCc4ccccn4)c3C[C@H]2CN1C(=O)c1ccccc1	0.815
O=C(NC1CC1)[C@@H]1c2ccccc2C(=O)N(Cc2ccccc2Cl)[C@H]1c1ccc(CO)cc1	0.981
COC(=O)[C@@]1(Cc2ccc(F)cc2)[C@H]2c3cc(C(=O)N(C)C)n(Cc4ccccc4)c3C[C@H]2CN1C(=O)c1ccccc1	0.789
O=C1C2C=CC(C(O)CCc3ccccc3)N(Nc3ccccc3F)C2C(=O)N1c1ccccc1 (configuration not stated)	1.14
C=C[C@H](CO[Si](CC)(CC)CC)N(Cc1ccc(OC(C)=O)c(OC)c1)S(=O)(=O)c1ccc(Br)cc1	1.08
O=C1O[C@@H](c2ccccc2)[C@@H](c2ccccc2)N2[C@@H](c3ccccc3OCCO)[C@]3(C(=O)Nc4ccc(C#CC5=CCCCC5)cc43)[C@@H](C(=O)N3CCCCCCC3)[C@H]12	1.32
CCOC(=O)[C@H]1C/C=C/C[C@H](C(=O)OCC)C(=O)O[C@H]2[C@@H](OC)O[C@H](CO)[C@@H](OC(=O)c3c(OC)cccc3OC)[C@@H]2OC1=O	1.12
CCC(CC)C(O)C1C=CC2C(=O)NC(=O)C2N1Nc1ccc(Cl)cc1Cl (configuration not stated)	1.18
CCOC(=O)C[C@H]1[C@H](OC(=O)c2ccc(C(=O)c3ccccc3)cc2)[C@@H](NC(=O)c2ccc3ccccc3c2)c2cc(OCCCO)ccc2N1C(=O)Cc1ccc(OC)cc1	0.542

Structure (SMILES)	composite z-score
COC(=O)[C@@]1(CCC(=O)OC(C)(C)C)N=C(c2ccc(OCCCO)cc2)O[C@H]1c1ccccc1N=[N+]=[N-]	1.17
COC(=O)[C@@]1(Cc2ccc(OC)cc2)[C@H]2c3cc(C(=O)N(C)C)n(Cc4ccccn4)c3C[C@H]2CN1C(=O)c1ccccc1	0.451
CCCC[C@@H]1C[C@H]1[C@@H](NC(=O)c1ccccc1)c1ccc(C(=O)OC)cc1	-0.429
CCCCCCc1nc(-c2ccc(OC)nc2)cc2c1[Si](C(C)C)(C(C)C)O[C@H]2c1ccccc1	-0.484
COC(=O)C(CC#Cc1ccc2c(c1)[C@]1(C(=O)N2)[C@H](C(=O)Nc2nc3ccccc3s2)[C@H]2C(=O)O[C@H](c3ccccc3)[C@H](c3ccccc3)N2[C@@H]1c1ccccc1OCCO)C(=O)OC	1.24
CN(C)C(=O)[C@@]1(CCS(=O)(=O)c2ccccc2)COC(c2ccc(OCCCO)cc2)=N1	1.24
COc1ccc(C#Cc2ccc3c(c2)[C@]2(C(=O)N3)[C@H](C(=O)Nc3nc4ccccc4s3)[C@H]3C(=O)O[C@H](c4ccccc4)[C@H](c4ccccc4)N3[C@@H]2c2ccc(O)cc2)cc1	1.24
C=C(CC1([C@@H](NP(=O)(c2ccccc2)c2ccccc2)[C@H]2C[C@@H]2CCCC)CC1)c1ccccc1	1.19
C=CCN1C(=O)[C@@]2(CC=C)N=C(c3ccc(OCCCO)cc3)O[C@H]2c2ccccc21	1.2
CCCC[C@@H]1C[C@H]1[C@@H](NC(=O)c1ccco1)c1ccc(-c2ccccc2)cc1	0.665
C=C(C)[C@@H]1CC=C(C(O)C2C=CC3C(=O)N(C)C(=O)C3N2Nc2ccccc2)CC1 (some centres not stated)	1.17
O=C1C2C=CC(C(O)Cc3ccccc3)N(n3cnnc3)C2C(=O)N1Cc1ccccc1 (configuration not stated)	0.396
C=C(COC)/C(=C/C[C@@H](OC(C)=O)c1ccc(OCCO)cc1)c1cnc2ccccc2c1	0.328
COCCOC(=O)N1C(=O)[C@@]2(c3cc(C#CCNC(N)=O)ccc31)[C@H](C(=O)N1CCN(c3ncccn3)CC1)[C@H]1C(=O)O[C@H](c3ccccc3)[C@H](c3ccccc3)N1[C@@H]2c1ccc(OCCO)cc1	1.12
C=CCOC(=O)[C@@H]1[C@H]2C(=O)O[C@H](c3ccccc3)[C@H](c3ccccc3)N2[C@H](c2ccc(OCCOC(=O)[C@@H]3C[C@@H]4C(=O)NCC(=O)N4[C@@H]3c3ccc(O)cc3)cc2)[C@@]12C(=O)Nc1ccc(I)cc12	1.21
CC#CC(=O)Oc1ccccc1C=CC(=O)OCC	0.69
CCCC[C@@H]1C[C@H]1[C@@H](NC(=O)c1ccco1)c1ccccc1C(F)(F)F	0.0662
